Assay results: PubChem BioAssay AID488977 (Johns Hopkins Ion Channel Center, 2010)
In all, about 310,000 compounds went through this assay and about 1,500 (0.48%) were called active.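 Rule for the calls: active = initial fluorescence not abnormally high and integrated response B-score, plate-corrected, over 3 SD above library mean; inactive = the rest.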 What follows is part of a selection rich in actives, with near analogues and random picks from the rest.

target: High affinity choline transporter 1 (Homo sapiens) (UniProt Q9GZV3); experiment: allosteric activators of human choline transporter – cell-based, membrane potential dye, choline EC20, primary screen (AID 488977); details: CHT-expressing cells, at 10 µM; B-score: active compounds read high, LV-AA mutant CHT in HEK293 cells unless noted; outcome: LV-AA mutant CHT in HEK293 cells unless noted
Sequence (Q9GZV3 whole entry, looked up): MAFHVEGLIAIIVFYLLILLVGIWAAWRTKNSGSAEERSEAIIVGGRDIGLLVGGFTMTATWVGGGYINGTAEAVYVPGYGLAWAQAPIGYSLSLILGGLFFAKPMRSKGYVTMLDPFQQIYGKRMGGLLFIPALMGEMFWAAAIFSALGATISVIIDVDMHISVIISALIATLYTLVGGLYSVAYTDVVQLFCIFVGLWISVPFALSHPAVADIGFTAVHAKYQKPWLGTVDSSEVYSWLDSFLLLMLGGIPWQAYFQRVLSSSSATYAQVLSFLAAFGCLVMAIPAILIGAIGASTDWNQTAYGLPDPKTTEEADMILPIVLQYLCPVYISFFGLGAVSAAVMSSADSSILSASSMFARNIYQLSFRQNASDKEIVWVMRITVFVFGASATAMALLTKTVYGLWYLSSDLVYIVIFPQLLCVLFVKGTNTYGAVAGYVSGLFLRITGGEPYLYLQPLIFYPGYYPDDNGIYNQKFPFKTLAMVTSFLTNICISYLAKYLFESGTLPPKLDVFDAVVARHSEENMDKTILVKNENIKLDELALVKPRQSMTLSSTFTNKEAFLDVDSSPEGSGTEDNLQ

SMILES	B-score	outcome
O=[N+]([O-])c1cnc2ccc3ccccc3c2c1	inactive	–
COC(=O)C1=C(c2ccccc2)C[C@@H]2CC[C@H]1N2C(=O)N1CCCCC1	inactive	–
C/C(=N/O)c1ccc2ccc3ccccc3c2c1	inactive	–
O=C(N/N=C/c1c(O)n(C2CC2)c(=S)[nH]c1=O)c1ccccc1Cl	–	inactive [setting not given]
Cc1nc2ccc(N3CCN(C)CC3)cc2nc1C	6.37 (active)	–
CC(=O)Nc1ccc(C(=O)C(Cc2ccccc2)N(C)C)cc1 (stereo not given)	inactive	–
C=CC12CN(C)[C@@H]3C4CO[C@H](C[C@H]41)[C@]1(C(=O)Nc4ccccc41)[C@@H]32 (stereo not given in full)	inactive	–
CN1CCN(c2cc(N3CCNCC3)ccc2[N+](=O)[O-])CC1	8.44 (active)	–
CCCCCn1c(=O)c(C(=O)NCc2ccccc2)c(O)c2ccccc21	inactive	–
CCCCCn1c(=O)c(C(=O)Nc2c(C)n(C)n(-c3ccccc3)c2=O)c(O)c2ccccc21	8.71 (active)	–
CNCC(O)c1cc(F)c(OCc2ccccc2)c(OCc2ccccc2)c1F (stereo not given)	inactive	–
COC(=O)C1=C(c2cc3ccccc3s2)C[C@@H]2CC[C@H]1N2C(=O)NCCO	inactive	–
CCN1CCN(c2ccc([N+](=O)[O-])cc2C#N)CC1	inactive	–
CCCCn1c(=O)c(C(=O)Nc2ccccc2Cl)c(O)c2ccccc21	inactive	–
COC(=O)C1=C(c2cc3ccccc3o2)C[C@@H]2CC[C@H]1N2C(=O)NC1CCCCC1	inactive	–
